Consider 14 compounds from PubChem BioAssay (NCI).

This is part of a sample that, as a whole, favours compounds with a hit. Of some 83,000 tested, about 20% had one in any assay.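 Cell lines were cultured in 96-well plates, exposed to a single compound concentration, and assessed for percent growth 48 hours later.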 Unmarked numbers belong to inactive results. Activity calls are given as the source filed them. Rule for the calls: active = growth percent below 10; inactive = the rest.

Test systems include HCT-15 colon; HT29 colon; SNB-75 CNS; SNB-19 CNS; U251 CNS; PC-3 prostate; SK-MEL-5 melanoma; UACC-62 melanoma; LOX IMVI melanoma; SK-MEL-28 melanoma.
Common to all, as to experiment: NCI-60 one-dose screen, 48 h (100 = growth as untreated, 0 = no growth, -100 = all killed)
What all share (conditions): 10 µM unless noted

With `COc1ccc(NC(=O)CSc2nnc(-c3ccc(-c4nc5ccc(Cl)cc5[nH]4)cc3)o2)cc1`, the growth in the test with HCT-15 colon was 41.9%; in the test on HT29 colon, 47.8%; in the test on SNB-75 CNS it was 5.21% (active); in the test on SNB-19 CNS, -29.2% (active); in the test with U251 CNS, -58% (active); with PC-3 prostate, -20.7% (active). The growth in the test on SK-MEL-5 melanoma is 7% (active); with UACC-62 melanoma, -32.6% (active); with LOX IMVI melanoma, -33.3% (active); in the test with SK-MEL-28 melanoma, -76% (active).

As to `Nc1nnc(CS(=O)(=O)c2ccccc2)s1`, the growth was 99.9% with HCT-15 colon; 94.6% in the test on HT29 colon; 102% in the test with SNB-75 CNS; 103% with SNB-19 CNS; 95.6% in the test on U251 CNS; 93% in the test on PC-3 prostate. The growth with SK-MEL-5 melanoma is 131%; in the test with UACC-62 melanoma, 91%; in the test with LOX IMVI melanoma, 84.6%; in the test with SK-MEL-28 melanoma, 112%.

On to `Nc1cc2ccccc2c(=O)n1NC(=O)c1ccc(Br)cc1`, for which the growth in the test on HCT-15 colon is 99.4%; in the test with HT29 colon, 118%; in the test on SNB-75 CNS, 58.4%; in the test on SNB-19 CNS it was 84.5%; in the test on U251 CNS it was 96.1%; in the test with PC-3 prostate, 95.3%. The growth in the test with SK-MEL-5 melanoma is 88.1%; with UACC-62 melanoma, 80.6%; in the test on LOX IMVI melanoma, 84.2%; in the test with SK-MEL-28 melanoma it was 88%.

Take `COc1ccc(C(=O)c2cc(C(C)=O)c3c(C)cc(C)cn23)cc1`: the growth in the test on HCT-15 colon is 65.9%; with HT29 colon it was 72.5%; with SNB-75 CNS it was 2.27% (active); with SNB-19 CNS it was 24.8%; in the test on U251 CNS it was 32.4%; in the test on PC-3 prostate, 82.9%. In addition, the growth in the test on SK-MEL-5 melanoma was 33.6%; in the test with UACC-62 melanoma it was 63.4%; with LOX IMVI melanoma, 54.9%; with SK-MEL-28 melanoma, 72.9%.

With `COc1sc(/C=N/NC(=O)c2[nH]c3ccc(Br)cc3c2-c2ccccc2)cc1Cl`, the growth in the test on HCT-15 colon was -26.2% (active); in the test on HT29 colon, -52.8% (active); in the test with SNB-75 CNS, 42%; in the test with SNB-19 CNS it was -46% (active); in the test with U251 CNS, -40.7% (active); in the test on PC-3 prostate, 4.59% (active). Further, the growth was -91.1% (active) in the test with SK-MEL-5 melanoma, -30.6% (active) in the test on UACC-62 melanoma, -91.7% (active) in the test on LOX IMVI melanoma and -33.1% (active) in the test on SK-MEL-28 melanoma.

As to `COc1ccc(-c2nnc3c(/C=C/c4ccc(Br)cc4)nc4ccccc4n23)cc1`, the growth in the test with HCT-15 colon is -60.7% (active); with HT29 colon it was -34.1% (active); in the test on SNB-75 CNS it was 83.4%; with SNB-19 CNS it was 86.3%; in the test on U251 CNS, 68.4%; in the test with PC-3 prostate, 86.4%. Besides, the growth with SK-MEL-5 melanoma was 49.4%; in the test on UACC-62 melanoma, 40.8%; in the test on LOX IMVI melanoma, -87.9% (active); in the test with SK-MEL-28 melanoma, 72.4%.

Take `CC1=C(C)C(=O)C(NCCN2CCOCC2)=C(Br)C1=O`: the growth is 90.7% in the test on HCT-15 colon; 93.7% with HT29 colon; 106% in the test with SNB-75 CNS; 91.3% in the test with SNB-19 CNS; 44.8% in the test on U251 CNS; 61.8% in the test with PC-3 prostate. Also, the growth was 62.1% in the test with SK-MEL-5 melanoma, 39.4% with UACC-62 melanoma, -28.5% (active) in the test on LOX IMVI melanoma and 75.4% in the test on SK-MEL-28 melanoma.

`N/C(=N\c1nc2ccc([N+](=O)[O-])cc2s1)NC(=O)Nc1ccccc1Cl`: the growth was 28.3% in the test with HCT-15 colon; 62.1% with HT29 colon; 24.4% in the test with SNB-75 CNS; 49.7% in the test on SNB-19 CNS; -0.568% (active) with U251 CNS; 69% in the test on PC-3 prostate. Besides, the growth with SK-MEL-5 melanoma is 44.7%; in the test on UACC-62 melanoma it was 54.8%; in the test on LOX IMVI melanoma it was 29.6%; with SK-MEL-28 melanoma, 60.5%.

As for `COc1c(B(O)O)cc(F)cc1-c1nc2c(F)cc3[nH]ncc3c2c2c1CCCC2`, the growth with HCT-15 colon was 4.25% (active); in the test with HT29 colon, 21.1%; with SNB-75 CNS, -78.1% (active); in the test with SNB-19 CNS it was 7.54% (active); in the test on U251 CNS, 10.8%; in the test on PC-3 prostate it was 12.8%. For the same compound, the growth in the test with SK-MEL-5 melanoma was 7.04% (active); in the test on UACC-62 melanoma it was -7% (active); with LOX IMVI melanoma, -16.6% (active); in the test with SK-MEL-28 melanoma, 25.7%.

Turning to `C[C@H]1[C@@H](CC(=O)N[C@@H](Cc2coc3ccccc23)B(O)O)O[C@@H]2OC3(C)CC[C@H]4[C@H](C)CC[C@@H]1[C@@]24O3`, the growth with HCT-15 colon was -51.7% (active); with HT29 colon, -57.4% (active); in the test with SNB-75 CNS it was -19% (active); with SNB-19 CNS, 35%; in the test on U251 CNS, 25.2%; with PC-3 prostate it was 28.5%. In addition, the growth is -83.4% (active) with SK-MEL-5 melanoma, -75.8% (active) in the test with UACC-62 melanoma, -72.7% (active) with LOX IMVI melanoma and 5.12% (active) in the test with SK-MEL-28 melanoma.

On to `Nc1cc(-c2c[nH]c3ccc(F)cc23)nc2cc(-c3c[nH]c4ccccc34)nn12`, for which the growth in the test with HCT-15 colon was -61.2% (active); with HT29 colon, -42.8% (active); in the test on SNB-75 CNS it was 66.2%; in the test with SNB-19 CNS, -19.1% (active); in the test with U251 CNS, -19.1% (active); in the test with PC-3 prostate, 10.3%. The growth in the test with SK-MEL-5 melanoma was -4.35% (active); in the test on UACC-62 melanoma, -8.04% (active); with LOX IMVI melanoma, -83.9% (active); with SK-MEL-28 melanoma, -33.9% (active).

With `Cc1cc(C)c2[nH]c(=O)c(C(c3nnnn3Cc3ccc4c(c3)OCO4)N3CCN(C)CC3)cc2c1` (stereo not given), the growth is 110% in the test on HCT-15 colon; 110% with HT29 colon; 115% in the test on SNB-75 CNS; 101% with SNB-19 CNS; 104% with U251 CNS; 111% in the test on PC-3 prostate. The growth with SK-MEL-5 melanoma was 107%; in the test with UACC-62 melanoma it was 104%; with LOX IMVI melanoma, 100%; with SK-MEL-28 melanoma it was 105%.

For `CCCCC[C@@H]1C/C=C(\C)[C@@H](O)C(C)(C)C(=O)[C@@H](C)/C=C(\C)[C@@H]2C[C@H](O)C[C@](O)(CC(=O)O1)O2`, the growth in the test on HCT-15 colon was 38.4%; in the test on HT29 colon it was 50.4%; in the test on SNB-75 CNS, 32.9%; with SNB-19 CNS, 37.2%; in the test on U251 CNS, 61.2%; with PC-3 prostate, 21.4%. In addition, the growth in the test with SK-MEL-5 melanoma is -17.6% (active); in the test on UACC-62 melanoma, 55.8%; in the test with LOX IMVI melanoma it was 50.9%; in the test on SK-MEL-28 melanoma, 76.3%.

On to `COc1ccc(/C=C/c2nc3ccccc3c(=O)n2CC(=O)Nc2ccccc2)cc1`, for which the growth in the test on HCT-15 colon is 79.9%; in the test with HT29 colon, 83.3%; in the test with SNB-75 CNS, -35% (active); in the test with SNB-19 CNS, 29.1%; with U251 CNS, 16.3%; in the test on PC-3 prostate it was 84.7%. Moreover, the growth with SK-MEL-5 melanoma is 71.6%; in the test with UACC-62 melanoma it was 78.6%; in the test with LOX IMVI melanoma, 26.9%; in the test on SK-MEL-28 melanoma, 79.1%.
